Experimental data as given in the supplement of paper PMC5662767.

Each compound was assayed on Drosophila S2 cl14 SmoIP sensor cells (assay: normalized SmoIP GFP fluorescence (untreated unstimulated = 0%, untreated Hh-stimulated = 100%); higher = more Smo activation sensor fluorescence). Settings: stimulation: mock conditioned medium (-Hh); compound concentration: 2 uM; 24 h.
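Further: flow cytometry read-out as median GFP intensity of gated cells, compounds added 30 min before Hh-conditioned or mock medium, mock-treated cells serving as unstimulated baseline.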

Row | SMILES | normalized SmoIP GFP fluorescence [%]
1 | CCOC(=O)[C@H]1O[C@@H]1C(=O)N[C@@H](CC(C)C)C(=O)NCCC(C)C [Aloxistatin] | 3.51
2 | FC(F)c1nc2ccccc2n1-c1nc(N2CCOCC2)nc(N2CCOCC2)n1 | -6.73
3 | OC[C@H]1O[C@@H](c2ccc(Cl)c(Cc3ccc(O[C@H]4CCOC4)cc3)c2)[C@H](O)[C@@H](O)[C@@H]1O | -7.78
4 | Cc1nc(N)sc1-c1ccnc(Nc2ccc(N3CCOCC3)cc2)n1 | 94.3
5 | O=c1c(-c2ccc(O)cc2)coc2cc(O)cc(O)c12 [Genistein] | -0.804
6 | C#CCC(Cc1cnc2nc(N)nc(N)c2n1)c1ccc(C(=O)N[C@@H](CCC(=O)O)C(=O)O)cc1 (stereo partly drawn) [Pralatrexate(Folotyn)] | 13.3
7 | O=C(O)CCc1ccc(NCc2cccc(Oc3ccccc3)c2)cc1 | -2.19
8 | CCOC(=O)Nc1cc(-c2ccc(C)c(NS(C)(=O)=O)c2)nn2c(C)nnc12 [bromosporine] | 49.9
